From PubChem BioAssay
“And” between values parts separate entries of the source, which are not always exact repeats. Equal entries are not always repeated. More than one record can exist for a structure, and the calls need not agree. The source made the active and inactive calls.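 Rule for the calls, unless noted: active = inhibition at or above 50% relative to wild type and mutant plate controls; inactive = inhibition below 50%.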

Columns and labels:
[1] = inhibitors of TNFa-induced NFkB p65 translocation, primary screen, imaging, HUVEC, MLSMR starter and 10KST1 sets (AID 438;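 active = inhibition above 20% together with a positive visual image hit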;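 note: compound added about 3h40 before a 20 min TNFalpha stimulation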;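 for inhibition: signal is the nuclear over cytoplasmic p65 intensity ratio per well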); settings: HUVEC TNFa-induced p65 nuclear translocation; cell count: measured here: nuclei count (cytotoxicity indicator), at 2.08 µM; inhibition: at 2 µM, stronger effect = higher value, 0% TNFa-plus-vehicle, 100% no-TNFa wells
[2] = inhibitors of mutant huntingtin aggregation, primary screen, imaging, exon1htt(103Q)mCFP cells, high-content imaging (AID 483;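 active = visual image review flags a hit and inhibition of aggregation exceeds 20%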;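 note: compound exposure lasted 3 days before fixation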;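 for nuclei count: percent of the per-plate median nuclei count of sample wells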); settings: exon1htt(103Q)mCFP cell line, aggregate imaging, at 2 µM; inhibition of aggregation: stronger effect = higher value; nuclei count: measured here: cell count, toxicity
[3] = inhibitors of E-selectin induction by TNFa, primary screen, imaging, HUVEC, immunofluorescence, MLSMR starter and 10KST1 sets (AID 487;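 active = visually confirmed hit in the image check and inhibition above 20%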;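 for inhibition: signal is fraction of cell area covered by stained E-selectin grains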;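 for nuclei count: 100% = median nuclei count of all wells on the same plate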); settings: HUVEC TNFalpha-induced E-selectin immunofluorescence imaging, at 2 µM; inhibition: stronger effect = higher value; nuclei count: measured here: cell number, toxicity
[4] = DUSP6 inhibitors restoring Erk phosphorylation by chemical complementation, primary imaging in DUSP6-transfected HeLa (AID 609;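 active = compounds giving at least 50% inhibition in the cell-based MKP-3 phosphatase rescue imaging test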;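 for inhibition: phospho-Erk level distribution per well compared with pooled transfected vehicle control wells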); settings: HeLa MKP-3 transfected, phospho-Erk imaging KS statistic, at 10 µM, cells stimulated with TPA for 15 min
[5] = target: Dual specificity protein phosphatase 6 (Homo sapiens) (UniProt Q16828); test: as above; settings: HeLa MKP-3 transfected, phospho-Erk imaging KS statistic; at 10 µM; stronger effect = higher value; cells stimulated with TPA for 15 min
Sequence of Dual specificity protein phosphatase 6 (Homo sapiens) (Q16828 whole entry, looked up): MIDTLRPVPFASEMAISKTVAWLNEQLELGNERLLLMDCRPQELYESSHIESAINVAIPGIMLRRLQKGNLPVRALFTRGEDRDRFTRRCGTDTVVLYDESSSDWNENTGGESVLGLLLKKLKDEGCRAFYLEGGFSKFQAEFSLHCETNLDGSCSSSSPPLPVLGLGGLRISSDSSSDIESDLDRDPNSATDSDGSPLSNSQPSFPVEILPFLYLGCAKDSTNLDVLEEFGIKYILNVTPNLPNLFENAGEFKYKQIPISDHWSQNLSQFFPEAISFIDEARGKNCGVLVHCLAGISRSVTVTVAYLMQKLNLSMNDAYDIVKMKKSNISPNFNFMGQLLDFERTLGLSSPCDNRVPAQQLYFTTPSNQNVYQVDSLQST

[6] = target: Voltage-gated potassium channel subunit beta-2 (Rattus norvegicus) (UniProt P62483); test: KvBeta enzyme negative modulators, primary screen, biochemical, NADPH fluorescence (AID 622;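 active = fluorescence slope higher than the sample average by over 3 SD, cut at about -0.22 in these data, passing the limit was not always enough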;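 note: slope of raw intensity against log time taken from 70 to 1610 s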); settings: recombinant KvBeta, 4-cyanobenzaldehyde reduction, at 10 µM, stronger effect = higher value
Sequence of Voltage-gated potassium channel subunit beta-2 (Rattus norvegicus) (P62483 whole entry, looked up): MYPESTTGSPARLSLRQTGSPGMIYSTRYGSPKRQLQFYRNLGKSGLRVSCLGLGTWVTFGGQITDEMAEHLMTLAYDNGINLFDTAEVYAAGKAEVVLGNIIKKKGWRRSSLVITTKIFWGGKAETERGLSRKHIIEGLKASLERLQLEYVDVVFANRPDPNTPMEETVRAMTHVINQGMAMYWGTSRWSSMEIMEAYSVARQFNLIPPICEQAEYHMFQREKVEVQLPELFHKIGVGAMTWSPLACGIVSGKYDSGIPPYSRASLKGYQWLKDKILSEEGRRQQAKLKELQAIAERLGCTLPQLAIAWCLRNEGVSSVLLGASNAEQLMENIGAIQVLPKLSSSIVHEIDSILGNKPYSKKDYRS

[7] = target: Voltage-gated potassium channel subunit beta-2 (Rattus norvegicus) (UniProt P62483); test: KvBeta positive modulators, primary screen, biochemical, NADPH fluorescence (AID 623;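 active = NADPH fluorescence slope more negative than the mean of all samples by about 3 SD, 99.7% confidence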;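 note: fluorescence intensity change per second fitted from 20 to 320 s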); settings: Recombinant KvBeta, NADPH fluorescence decrease slope, 10 min; at 10 µM; stronger effect = lower value
[8] = target: Alpha-2C adrenergic receptor (Homo sapiens) (UniProt P18825); test: modulators of alpha2C/GIRK thallium flux, primary screen, cell-based, HEK293 alpha2C/GIRK1/2 (AID 624;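 active = fluorescence slope after compound addition differing from the mean of all screened samples at 99.7% confidence, in either direction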;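 note: slope of fluorescence ratio to pre-addition baseline per second over 15 to 24 s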); settings: thallium flux BTC fluorescence, at 10 µM, actives lie on both sides
Sequence of Alpha-2C adrenergic receptor (Homo sapiens) (P18825 whole entry, looked up): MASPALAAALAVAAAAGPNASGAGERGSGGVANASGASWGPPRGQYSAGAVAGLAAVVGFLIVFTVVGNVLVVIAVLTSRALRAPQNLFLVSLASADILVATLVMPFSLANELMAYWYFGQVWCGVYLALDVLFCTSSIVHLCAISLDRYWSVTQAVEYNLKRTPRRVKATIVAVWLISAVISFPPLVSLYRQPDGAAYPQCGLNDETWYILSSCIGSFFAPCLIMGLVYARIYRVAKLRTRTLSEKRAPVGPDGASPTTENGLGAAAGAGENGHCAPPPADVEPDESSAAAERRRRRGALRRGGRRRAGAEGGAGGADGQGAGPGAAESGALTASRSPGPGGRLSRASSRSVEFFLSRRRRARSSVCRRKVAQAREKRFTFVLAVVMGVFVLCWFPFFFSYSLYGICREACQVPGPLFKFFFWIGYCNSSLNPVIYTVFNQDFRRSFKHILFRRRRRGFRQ

[9] = inhibitors of larval lipid processing in zebrafish, primary screen, whole organism, PED6 fluorescence, gall bladder and intestine (AID 686;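 active = a full or partial loss of lipid-probe fluorescence in the fish gall bladder, intestine or both, judged by eye; inactive = no fluorescence loss, or compound toxic to the fish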;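 note: larvae 5 to 7 days old with five fish per well; signal comes from phospholipase A2 cleavage of quenched PED6 carried via bile; overnight exposure to compound and PED6 before scoring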); settings: Zebrafish larvae PED6 lipid processing, fluorescence scoring; screened at 20 µM (by protocol)
[10] = inhibitors of Chlamydomonas gravitaxis, primary screen, whole organism, Chlamydomonas reinhardtii, WT vs cilia-less mutant, absorbance, 96-well (AID 463189); settings: OD600 absorbance, 2 days, at 10 µM, stronger effect = higher value;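 note: 0% = wild type cc124 cells in DMSO and 100% = ciliumless bld1 mutant cells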
[11] = inhibitors of Sendai virus-induced IRF3 signaling, primary screen, TLR/RLR signaling modifier project, cell-based, Sendai virus stimulus, luciferase, 10K MLSCN set (AID 602276;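 active = inhibition at or above 50% at 10 µM; inactive = inhibition below 50%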;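 note: firefly luciferase from ISG56 promoter only with Renilla not read in this screen; 0% = Sendai virus plus DMSO and 100% = medium plus DMSO without virus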); settings: HEK293 RL24 IRF3 luciferase reporter, at 10 µM, stronger effect = higher value
[12] = inhibitors of poly I:C-induced TLR3 signaling, primary screen, cell-based, poly I:C stimulus, luciferase, 10K MLSCN set (AID 602277;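 active = inhibition of the reporter signal at or above 50%; inactive = inhibition below 50%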); settings: HEK293-TLR3 RL24 IRF3 luciferase reporter, at 10 µM, stronger effect = higher value
[13] = measured here: cell density z-score
[14] = measured here: nuclear c-Myc green intensity z-score
[15] = measured here: nuclear pErk red intensity z-score, stronger effect = higher value

SMILES | cell count [1] | inhibition [1] | inhibition of aggregation [2] | nuclei count [2] | inhibition [3] | nuclei count [3] | z-score [4, 13] | z-score [4, 14] | z-score [4, 15] | inhibition [5] | fluorescence slope [6] | NADPH fluorescence slope [7] | slope [8] | outcome [9] | inhibition [10] | inhibition [11] | inhibition [12]
CC(=O)[C@@]1(O)CC[C@H]2[C@@H]3CCC4=CC(=O)CC[C@]4(C)[C@H]3[C@@H](O)C[C@@]21C | 623 | 0.5% (inactive) | 16.3% (inactive) | 83% | -142% (inactive) | 140% | -0.503 | -0.682 | 0.228 | -4.44% (inactive) | -0.495 (inactive) | -5.2e-05 (inactive) | 0.00465 (inactive) | inactive | -7.94% (inactive) | 8.03% (inactive) | 38.5% (inactive)
OCCN1CCN(CCCN2c3ccccc3Sc3ccc(Cl)cc32)CC1 | 705 | -3% (inactive) | -20.6% (inactive) | 109% | -112% (inactive) | 130% | -0.393 | 0.625 | 2.66 | 3.45% (inactive) | -0.46 (inactive) | -5.7e-05 (inactive) | 0.0036 (inactive) | inactive | 3.48% (inactive) and 164% (active) | 17.3% (inactive) | 40.7% (inactive)
CCCCC[C@H](O)/C=C/C1=C(CCCCCCC(=O)O)C(=O)CC1 | 582 | -10.1% (inactive) | -18.7% (inactive) | 109% | -15.5% (inactive) | 111% | 0.0464 | -0.541 | -1.16 | -0.493% (inactive) | -0.474 (inactive) | -5.2e-05 (inactive) | 0.00393 (inactive) | inactive | -11.8% (inactive) | 7.96% (inactive) | 34.1% (inactive)
COCCOC(=O)C1=C(C)NC(C)=C(C(=O)OC(C)C)C1c1cccc([N+](=O)[O-])c1 (stereo not drawn) | 617 | -5.1% (inactive) | -29.1% (inactive) | 98.9% | -38.8% (inactive) | 122% | -0.996 | 0.882 | -0.963 | 32.3% (inactive) | -0.534 (inactive) | 2.5e-05 (inactive) | 0.00348 (inactive) | inactive | 10.2% (inactive) and -3.02% (inactive) | 19.6% (inactive) | 25.9% (inactive)
Oc1c(Cl)cc(Cl)cc1CNc1ccc(Br)cn1 | 580 | -1.3% (inactive) | -20.5% (inactive) | 108% | -9.9% (inactive) | 102% | -1.08 | 0.507 | -0.618 | -3.5% (inactive) | -0.357 (inactive) | 1.5e-05 (inactive) | 0.00449 (inactive) | inactive | -5.67% (inactive) | 17% (inactive) | 20.5% (inactive)
O=C(O)c1cc2cc(F)ccc2[nH]1 | 552 | -0.9% (inactive) | -5.1% (inactive) | 95.6% | -14.2% (inactive) | 107% | 2.14 | -1.93 | -0.0855 | -5.24% (inactive) | -0.457 (inactive) | -3.2e-05 (inactive) | 0.00488 (inactive) | inactive | -3.42% (inactive) and -23.2% (inactive) | 12.4% (inactive) | 46.1% (inactive)
CN1CCC(=C2c3ccccc3CC(=O)c3sccc32)CC1 | 641 | 5.3% (inactive) | 5.4% (inactive) | 97.7% | -56.9% (inactive) | 126% | 2.91 | 0.175 | -2.59 | 10.2% (inactive) | -0.5 (inactive) | -6.2e-05 (inactive) | 0.00525 (inactive) | inactive | -11.3% (inactive) and 22.8% (inactive) | -1.65% (inactive) | 51.2% (active)
c1ccc2c(CC3=NCCN3)cccc2c1 | 547 | -0.9% (inactive) | -4.4% (inactive) | 90.2% | -43.3% (inactive) | 118% | -0.259 | -0.0766 | 1 | 9.37% (inactive) | -0.503 (inactive) | -6.8e-05 (inactive) | 0.00554 (inactive) | inactive | -6.08% (inactive) | 12.4% (inactive) | 36.7% (inactive)
Cc1c(CCC#N)c(N2CCN(C3CCCCC3)CC2)n2c(nc3ccccc32)c1C#N | 433 | -14.4% (inactive) | 14.6% (inactive) | 98.9% | -38.1% (inactive) | 128% | 0.167 | -0.385 | -0.671 | 13.7% (inactive) | -0.236 (inactive) | -5.2e-06 (inactive) | 0.00599 (inactive) | inactive | 8.11% (inactive) | 19.2% (inactive) | 17.3% (inactive)
COc1ccc(C2=Nn3c(nnc3-c3ccccc3)SC2)cc1OC | 523 | -5.5% (inactive) | -6.6% (inactive) | 92.4% | -126% (inactive) | 132% | -0.336 | 0.955 | 0.104 | -11.5% (inactive) | -0.413 (inactive) | -0.000132 (inactive) | 0.00597 (inactive) | inactive | 2.7% (inactive) | 25% (inactive) | 40.2% (inactive)
CO[C@H]1C=CO[C@@]2(C)Oc3c(C)c(O)c4c(O)c(c(C=NN5CCN(C)CC5)c(O)c4c3C2=O)NC(=O)C(C)=CC=C[C@H](C)[C@H](O)[C@@H](C)[C@@H](O)[C@@H](C)[C@H](OC(C)=O)[C@@H]1C | 652 | -3.9% (inactive) | -21% (inactive) | 108% | -93.2% (inactive) | 125% | -0.406 | 1.71 | 0.381 | 13.3% (inactive) | -0.556 (inactive) | 4.3e-06 (inactive) | 0.00466 (inactive) | inactive | 10.8% (inactive) | 33.7% (inactive) | 49.7% (inactive)
c1cncc(-c2nnc3sc(-c4ccco4)nn23)c1 | 535 | 0.4% (inactive) | 3.4% (inactive) | 94.2% | -81.8% (inactive) | 105% | 0.315 | -1.33 | 1.09 | -2.47% (inactive) | -0.476 (inactive) | -8.1e-06 (inactive) | 0.00677 (inactive) | inactive | 1.41% (inactive) | 13.2% (inactive) | -2.28% (inactive)
CCN1CCN(c2cc3c(cc2F)c(=O)c(C(=O)O)cn3C2CC2)CC1 | 605 | 1.1% (inactive) | 3.3% (inactive) | 97.3% | -41.3% (inactive) | 116% | 0.332 | 0.418 | 0.882 | -5.24% (inactive) | -0.498 (inactive) | 1.7e-06 (inactive) | 0.0049 (inactive) | inactive | -15.2% (inactive) | 1.29% (inactive) | 31.6% (inactive)
COC1=CC(=O)CC(C)C12Oc1c(Cl)c(OC)cc(OC)c1C2=O (stereo not drawn) | 555 | -5% (inactive) | 6.9% (inactive) | 105% | -16.1% (inactive) | 122% | -1.48 | -1.27 | 1.79 | -8.38% (inactive) | -0.459 (inactive) | -3.3e-05 (inactive) | 0.00463 (inactive) | inactive | -7.52% (inactive) | 22.1% (inactive) | 38.6% (inactive)
O=C(O)CC1SC(=Nc2cccc(C(F)(F)F)c2)NC1=O (stereo not drawn) | 447 | -2.2% (inactive) | 3.4% (inactive) | 95.3% | -42.6% (inactive) | 105% | -0.141 | 1.56 | 0.654 | 3.42% (inactive) | -0.448 (inactive) | 1.4e-05 (inactive) | 0.0048 (inactive) | inactive | 34.2% (inactive) | 19.6% (inactive) | 19.9% (inactive)
CC(=O)N=c1sc(S(N)(=O)=O)nn1C | 541 | -11.9% (inactive) | 7.8% (inactive) | 88.8% | -94% (inactive) | 104% | 0.515 | 1.15 | 1.01 | 9.37% (inactive) | -0.454 (inactive) | -6.4e-05 (inactive) | 0.00535 (inactive) | inactive | 13.4% (inactive) | 4.97% (inactive) | 15.9% (inactive)
CC(C)C[C@H](NC(=O)[C@@H]1O[C@H]1C(=O)O)C(=O)NCCCCN=C(N)N | 565 | 1.2% (inactive) | 14.2% (inactive) | 93.3% | -70.2% (inactive) | 120% | 0.0952 | -0.437 | 0.847 | 3.45% (inactive) | -0.492 (inactive) | -4.3e-05 (inactive) | 0.00515 (inactive) | inactive | 9.72% (inactive) | 13.8% (inactive) | 45.3% (inactive)
CCCCCCCCNC(C)C(O)c1ccc(SC(C)C)cc1 (stereo not drawn) | 561 | -16% (inactive) | -10.4% (inactive) | 105% | -40.8% (inactive) | 112% | 1.06 | -0.321 | -0.268 | 25.1% (inactive) | -0.477 (inactive) | -6.9e-05 (inactive) | 0.00365 (inactive) | inactive | 151% (active) | 19.5% (inactive) | -3.66% (inactive)
c1ccc(Cc2nnc3n2CCCCC3)cc1 | 427 | -7.4% (inactive) | 0.9% (inactive) | 104% | -122% (inactive) | 114% | -1.13 | -0.00465 | -0.441 | -0.608% (inactive) | -0.55 (inactive) | -4.5e-05 (inactive) | 0.0052 (inactive) | inactive | 22.9% (inactive) | 13.8% (inactive) | 22.9% (inactive)
